MCF10A rereplic: A quantitative high throughput screen for small molecules that induce DNA re-replication in MCF 10a normal breast cells | MCF 10A DNA re-replication, Hoechst nuclear intensity, 48 h | Potency, µM (top dose mostly 46.1 µM), usual class: activators | 2.9% of 350,000 active; further: nearly all actives have a fitted effect of over 50% in size
PINK1 modulator: A Quantitative High throughput Screen to Identify Chemical Modulators of PINK1 Expression; 0.2% of 410,000 active; Potency, µM (titrated, usually from 76.6 µM), hits mostly activators; PINK1 immunofluorescence, high-content cytometry, 24 h; AID 624263, 2012; active means well fitted activation curve with a large enough effect; inconclusive means small, poorly fitted or top-dose-only effect; cell line not stated here; further: nearly all actives have a fitted effect of over 65% in size
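PINK1 protein level read as immunofluorescence by microplate cytometer in a fixed, stained stable cell line after 24 h exposure to five compound concentrations, with CCCP as control.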
SW480 rereplic: A quantitative high throughput screen for small molecules that induce DNA re-replication in SW480 colon adenocarcinoma cells. SW480 DNA re-replication, Hoechst DNA content imaging, 48 h. Potency, µM (highest dose often 46.1 µM), actives largely listed as activators. 1.8% of 340,000 active; further: nearly all actives have a fitted effect of over 55% in size
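DNA re-replication was detected as more nuclei of elevated Hoechst intensity after 48 hr exposure to compound (23 nL pinned per well of 250 cells).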
ATXN viability: Viability Counterscreen for Primary qHTS for Inhibitors of ATXN expression; S2 cells (HEK-293 line with an ATXN2-luciferase reporter) viability, CellTiter-Fluor protease fluorescence, 24 h; Potency, µM (titrated, usually from 56.7 µM), usual class: cytotoxic; 0.49% of 400,000 active; AID 651635, 2014; further: nearly all actives have a fitted effect of over 40% in size
IL1B secr inh: qHTS for Inhibitors of Inflammasome Signaling: IL-1-beta AlphaLISA Primary Screen | 4.7% of 360,000 active | activity change, % at 57.5 µM | THP-1 LPS/ATP IL-1B secretion, AlphaLISA, 16 h; hits give low values; in the data active means activity change below about -50%; inconclusive means mostly about -30% to -49%
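THP-1 cells pretreated 1 hr with compounds (up to 57.5 uM final), then stimulated with LPS (250 ng/mL final) plus ATP (1.25 mM final); secreted IL-1B measured by AlphaLISA after 16 hr, decreased signal indicating inhibition.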
ATXN2 expr inh: Primary qHTS for Inhibitors of ATXN expression. Potency, µM (highest dose often 57 µM), hits mostly inhibitors. 0.72% of 360,000 active. AID 1745845, 2022. HEK-293 ATXN2-luciferase reporter, luminescence, 24 h; further: nearly all actives have a fitted effect of over 55% in size
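ATXN2-luciferase reporter cells (luciferase flanked by upstream and downstream ATXN2 gene portions) were treated 24 h at 37 °C with compounds at up to 57 uM. SteadyGlo luminescence gave expression; GF-AFC fluorescence gave viability.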
Of the large screens only hits and unclear results are named; the others gave an inactive call; ! = not confirmed by another sample. Compounds with a hit are over-represented: about 7.1% of the library has one in this group of screens. Unless noted, the call rests on the fitted dose curve; in most records, active means well fitted curve in the direction sought with a large enough effect; inconclusive means small, poorly fitted or top-dose-only effect, or another doubt; inactive means no such curve, though single readings can be large; an effect the other way counts as inactive or inconclusive.

COc1cccc(CN(C(=O)Cc2c[nH]c3ccccc23)C(C(=O)NC2CCCCC2)c2ccc(C)o2)c1 (centres undefined)	SW480 rereplic inconclusive, ATXN viability inconclusive, IL1B secr inh -67.8, ATXN2 expr inh inconclusive
CCCOc1ccc(C(=O)C(CN2CCOCC2)c2ccccc2)cc1 (centres undefined)	MCF10A rereplic 17.8µM, SW480 rereplic 11.2µM, ATXN viability inconclusive, IL1B secr inh -96.9, ATXN2 expr inh 20µM
COc1cc2[nH]c(=S)nc(NCCc3ccc(C)cc3)c2cc1OC	MCF10A rereplic 23µM, SW480 rereplic inconclusive
CCOC(=O)C1CCN(C(=O)c2cc3c(C)cc(C)cc3[nH]2)CC1	none (no result: ATXN2 expr inh)
C=C(C)c1ccc(C(C)(C)NC(=O)N(Cc2ccccc2)Cc2ccco2)cc1	PINK1 modulator 11.2µM
Cc1ccc(F)cc1NC(=O)COC(=O)c1ccc(S(C)(=O)=O)c([N+](=O)[O-])c1	none (no result: MCF10A rereplic, SW480 rereplic, ATXN viability, IL1B secr inh, ATXN2 expr inh)
COc1ccc(NC(=O)c2csc3c2CCCCC3)cc1	none (no result: MCF10A rereplic, SW480 rereplic, ATXN viability, IL1B secr inh, ATXN2 expr inh)
Cc1cc(C)nc(SCc2c(F)cccc2Cl)n1	none
Cc1cc(-c2ccc(C)c(S(=O)(=O)NC(c3cccs3)C(C)C)c2)on1 (centres undefined)	none (no result: MCF10A rereplic, SW480 rereplic, IL1B secr inh)
Cc1cccc(CNC(=O)Cn2c(-c3cccs3)cc3ccccc32)c1	ATXN2 expr inh inconclusive (no result: MCF10A rereplic, SW480 rereplic, IL1B secr inh)
COC(=O)c1ccc(-c2sc3nc(N4CCOCC4)c4c(c3c2N)CCCC4)o1	MCF10A rereplic inconclusive, SW480 rereplic 0.63µM (no result: ATXN viability)
COc1cc(NCc2ccccc2O)c2ncccc2c1	MCF10A rereplic 21µM
COc1ccc2c(C=Nc3c(C)n(C)n(-c4ccccc4)c3=O)c(O)n(Cc3ccco3)c(=O)c2c1	MCF10A rereplic 18µM!
O=S(=O)([N-]c1nc2ccccc2nc1-n1cc[n+](Cc2ccccc2)c1)c1ccccc1	MCF10A rereplic 6.51µM, SW480 rereplic inconclusive (no result: ATXN viability, IL1B secr inh)
CCOC(=O)c1cc2c(=O)n3ccccc3nc2n(CCCOC)c1=NC(=O)C(C)(C)C	MCF10A rereplic inconclusive, SW480 rereplic 18µM (no result: ATXN viability)
CCCCNc1c(-c2ccc(OC)c(SC3CCCCC3)c2)nc2ccc(C)cn12	MCF10A rereplic 7.3µM, PINK1 modulator inconclusive, ATXN viability 10µM, IL1B secr inh -59, ATXN2 expr inh 25µM
C=C(C)C(=O)Oc1ccc(N2C(=O)[C@@H]3C4C=CC(C4)[C@@H]3C2=O)cc1	IL1B secr inh -98.5
O=C(NCc1ccco1)c1c[nH]c2ccc(S(=O)(=O)Nc3ccc(F)cc3F)cc2c1=O	none (no result: MCF10A rereplic, SW480 rereplic, IL1B secr inh)
Cc1ccc(CN2CCCN(C)CC2)c(C)c1	MCF10A rereplic 21µM
CC1CCCCC1NC(=S)Nc1ccc(SC(F)F)cc1 (centres undefined)	MCF10A rereplic inconclusive, PINK1 modulator inconclusive, ATXN viability inconclusive, IL1B secr inh -80, ATXN2 expr inh inconclusive
Cc1ccc(NC(=O)c2ccc([N+](=O)[O-])o2)cc1C	MCF10A rereplic 9.2µM, SW480 rereplic inconclusive, ATXN viability inconclusive, IL1B secr inh -94
CSc1ccc(CCNC(=O)CCCn2c(=O)c3cccn3c3ccccc32)cc1	none (no result: MCF10A rereplic, SW480 rereplic, ATXN viability, IL1B secr inh, ATXN2 expr inh)
O=C(Nc1ccccc1)N1CCC(c2nc(-c3ccc(S(=O)(=O)N4CCOCC4)cc3)no2)CC1	MCF10A rereplic 1.84µM, PINK1 modulator 12.6µM, SW480 rereplic 5.8µM
COc1cc2nc(N(C)C)c(CNC3CCOC(C)(C)C3)cc2c(OC)c1OC (centres undefined)	none (no result: MCF10A rereplic, SW480 rereplic, IL1B secr inh, ATXN2 expr inh)
Fc1cc2nc(-c3ccncc3)[nH]c2cc1F	ATXN viability inconclusive
Cc1ccc(OCC(=O)c2cc(C)n(-c3cc(C)on3)c2C)c([N+](=O)[O-])n1	MCF10A rereplic inconclusive, SW480 rereplic inconclusive
CC(C)NS(=O)(=O)c1ccc2nc(NC(=O)c3cncc(Br)c3)sc2c1	none (no result: MCF10A rereplic, SW480 rereplic, IL1B secr inh)
CCCCc1ccc(NC(=O)CC(C)=O)cc1	none
CCC(=O)Nc1ccc(CC)cc1-c1nc2ccccc2n(CC(=O)Nc2ccccc2C)c1=O	none (no result: MCF10A rereplic, SW480 rereplic, ATXN viability, IL1B secr inh, ATXN2 expr inh)

Screens deposited in PubChem BioAssay by National Center for Advancing Translational Sciences (NCATS).
